The results in this text go back to PubChem BioAssay.

Potency and affinity values are given separately. Inconclusive results are not listed. A number with no mark means an inactive call. Activity calls are given as the source filed them. Unless noted, no rule for the calls is given here.

One test in a line: CMV-driven luciferase expression suppression in HEK293 – cell-based, luminescence, dry powder, counter-screen for Pax8 inhibitor project, dose response (AID 743020;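 active = signal-lowering compounds whose fitted half-maximal concentration is at or below twice the top tested dose in every run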;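 also: HEK293 cells stably expressing the CMV luciferase reporter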). The settings on record: HEK293 CMV-luciferase reporter, SteadyGlo luminescence, 24 h; series mostly up to 35 µM; activity change, negative = inhibition: at the top concentration. For orientation: The purpose of a counterscreen is to sort out artefacts and off-target activity.
As for `C[C@H]1CCCCO[C@H](CN(C)Cc2ccc(C(F)(F)F)cc2)[C@@H](C)CN([C@@H](C)CO)C(=O)c2cc(NC(=O)c3ccccc3)ccc2O1`, the “activity change, negative = inhibition” value was -3.6%.
The same measure, in the same setting: the same measure for `Cc1noc(C)c1S(=O)(=O)N(C)C[C@H]1OCCCC[C@@H](C)Oc2ccc(NS(=O)(=O)c3ccc(Cl)cc3)cc2C(=O)N([C@@H](C)CO)C[C@@H]1C`: -15.2%; for `COc1ccc(-c2ccc(C3[C@@H]4CN(C(=O)Nc5cccc(F)c5)C[C@H]3N4)cc2)cc1` (some centres not stated): -3.21%; for `C[C@H]1CCCCO[C@H](CN(C)Cc2ccc(C(F)(F)F)cc2)[C@@H](C)CN([C@@H](C)CO)C(=O)c2cc(NS(=O)(=O)c3ccc(Cl)cc3)ccc2O1`: 1.64%.
On to `COc1ccc(S(=O)(=O)Nc2ccc3c(c2)C(=O)N([C@@H](C)CO)C[C@H](C)[C@@H](CN(C)Cc2ccc(C(F)(F)F)cc2)OCCCC[C@H](C)O3)cc1`, for which the “activity change, negative = inhibition” value is 2.69%.
On to `C[C@H]1CN([C@@H](C)CO)C(=O)c2cc(NS(=O)(=O)c3ccccc3)ccc2O[C@@H]1CN(C)Cc1ccc(Oc2ccccc2)cc1`, for which the “activity change, negative = inhibition” value was -5.61%.
As for `COc1cccc(-c2ccc([C@H]3[C@@H](CO)N(C(=O)Cc4ccccc4)[C@H]3C#N)cc2)c1`, the “activity change, negative = inhibition” value is 8.69%.
Consider `C[C@@H]1CN([C@@H](C)CO)C(=O)c2cc(NC(=O)c3ccccc3)ccc2O[C@@H](C)CCCCO[C@@H]1CN(C)Cc1ccc(C(F)(F)F)cc1`, for which the “activity change, negative = inhibition” value is 1.95%.
`Cc1ccc(S(=O)(=O)CC(CN2CCCCC2)N2CCCCC2)cc1` (configuration not stated): the “activity change, negative = inhibition” value was -8.38%.
Consider `Cc1nc2sc(C(c3ccco3)N3CCN(C(c4ccccc4)c4ccccc4)CC3)c(O)n2n1` (configuration not stated), for which the “activity change, negative = inhibition” value is -5.89%.
The same measure, in the same setting: the same measure for `C[C@H](CO)N1C[C@H](C)[C@H](CN(C)Cc2ccc(C(F)(F)F)cc2)OCCCC[C@H](C)Oc2ccc(NS(=O)(=O)c3ccccc3)cc2C1=O`: 3.04%; for `C[C@@H]1CN([C@H](C)CO)C(=O)c2cc(NS(=O)(=O)c3ccc(Cl)cc3)ccc2O[C@@H](C)CCCCO[C@@H]1CN(C)Cc1ccccc1`: 3.09%.
Regarding `C[C@@H]1CCCCO[C@@H](CN(C)S(=O)(=O)c2ccc(Cl)cc2)[C@H](C)CN([C@H](C)CO)C(=O)c2cc(NS(=O)(=O)c3ccc(F)cc3)ccc2O1`, the “activity change, negative = inhibition” value was 4.42%.
As for `Cc1ccccc1CNC(=O)C1CCCN(c2nnc(C)c3c(C)n(-c4ccccc4)nc23)C1` (configuration not stated), the “activity change, negative = inhibition” value is 4.24%.
With `CCN(CC(=O)Nc1c(F)cccc1F)C(=O)c1cc(S(=O)(=O)N(C)C)ccc1N1CCCC1`, the “activity change, negative = inhibition” value is -0.761%.
With `CCCn1c(C)cc(C(=O)CN2C(=O)c3ccccc3S2(=O)=O)c1C`, the “activity change, negative = inhibition” value is 1.2%.
As for `C[C@H](CO)N1C[C@H](C)[C@H](CN(C)S(=O)(=O)c2ccc(Cl)cc2)OCCCC[C@H](C)Oc2ccc(NC(=O)Nc3ccc(C(F)(F)F)cc3)cc2C1=O`, the “activity change, negative = inhibition” value is 1.45%.
For `N#C[C@@H]1[C@H](c2ccc(C#CC3CCCCC3)cc2)[C@H](CO)N1S(=O)(=O)c1ccccc1`, the “activity change, negative = inhibition” value is -11%.
In the case of `Cc1ccc(S(=O)(=O)Nc2ccc3c(c2)CC(=O)N([C@H](C)CO)C[C@H](C)[C@H](CN(C)S(=O)(=O)c2ccc(F)cc2)O3)cc1`, the “activity change, negative = inhibition” value is -1.6%.
As for `C[C@H]1CCCCO[C@@H](CN(C)Cc2ccc(C(F)(F)F)cc2)[C@@H](C)CN([C@@H](C)CO)C(=O)c2cc(NC(=O)c3ccccc3)ccc2O1`, the “activity change, negative = inhibition” value was -3.35%.
Regarding `C[C@H]1CN([C@@H](C)CO)C(=O)Cc2cc(NC(=O)NC3CCCCC3)ccc2O[C@H]1CN(C)S(=O)(=O)c1ccc(Cl)cc1`, the “activity change, negative = inhibition” value was -7.7%.
With `C[C@@H]1CCCCO[C@H](CN(C)C(=O)C2CCCCC2)[C@@H](C)CN([C@@H](C)CO)C(=O)c2cc(NC(=O)Nc3ccc(F)cc3)ccc2O1`, the “activity change, negative = inhibition” value is 1.7%.
Turning to `Cc1ccsc1/C=N/Nc1cccc(C(=O)O)c1`, the “activity change, negative = inhibition” value is 221%.
Consider `C[C@@H]1CN([C@@H](C)CO)C(=O)Cc2cc(NS(=O)(=O)c3ccc(Cl)cc3)ccc2O[C@H]1CN(C)Cc1ccc(Oc2ccccc2)cc1`, for which the “activity change, negative = inhibition” value is 4.5%.
For `C[C@@H]1CCCCO[C@@H](CN(C)C(=O)Nc2cccc3ccccc23)[C@H](C)CN([C@H](C)CO)C(=O)c2cc(NS(=O)(=O)c3ccc(F)cc3)ccc2O1`, the “activity change, negative = inhibition” value is 1.82%.
On the same count and under the same terms, with `Cc1ccc(S(=O)(=O)N(C)C[C@H]2Oc3cc(C#Cc4ccncc4)ccc3S(=O)(=O)N([C@@H](C)CO)C[C@@H]2C)cc1` the figure was -0.934%; with `C[C@H](CO)N1C[C@H](C)[C@H](CN(C)S(=O)(=O)c2ccc(Cl)cc2)OCCCC[C@H](C)Oc2ccc(NS(=O)(=O)c3ccc(F)cc3)cc2C1=O`, 0.178%.

A short description of the next test: general cell-killing toxicity readout – plate reader, dry powder samples, cytotoxicity control for PAX8 inhibitor project, dose response (AID 743021). To be noted: cell line, non-specific cytotoxicity counter-screen; series mostly up to 35 µM; activity change, negative = cytotoxicity: at the top concentration.
`C[C@H]1CCCCO[C@H](CN(C)Cc2ccc(C(F)(F)F)cc2)[C@@H](C)CN([C@@H](C)CO)C(=O)c2cc(NC(=O)c3ccccc3)ccc2O1`: the “activity change, negative = cytotoxicity” value was 5.45%.
`C=C1C(=O)C2=CC1CCC(=O)C1(C)CCC(OC(C)=O)C(C)(C)C1CC2O` (configuration not stated): the “activity change, negative = cytotoxicity” value is 38.7%.
`COc1cc(C2C3=C(COC3=O)Oc3cc4c(cc32)OCO4)cc(OC)c1O` (configuration not stated): the “activity change, negative = cytotoxicity” value is 6.71%.
With `Cc1noc(C)c1S(=O)(=O)N(C)C[C@H]1OCCCC[C@@H](C)Oc2ccc(NS(=O)(=O)c3ccc(Cl)cc3)cc2C(=O)N([C@@H](C)CO)C[C@@H]1C`, the “activity change, negative = cytotoxicity” value was 1.86%.
Still for that read-out and setting: with `C[C@H]1CCCCO[C@H](CN(C)Cc2ccc(C(F)(F)F)cc2)[C@@H](C)CN([C@@H](C)CO)C(=O)c2cc(NS(=O)(=O)c3ccc(Cl)cc3)ccc2O1` the figure was 3.19%; with `COc1ccc(S(=O)(=O)Nc2ccc3c(c2)C(=O)N([C@@H](C)CO)C[C@H](C)[C@@H](CN(C)Cc2ccc(C(F)(F)F)cc2)OCCCC[C@H](C)O3)cc1`, -13.3%.
For the molecule `Cc1ccc2c(c1)c1c3n2CCN(CC(N)=O)C3CCC1` (configuration not stated), the “activity change, negative = cytotoxicity” value was -1.74%.
`C[C@H]1CN([C@@H](C)CO)C(=O)c2cc(NS(=O)(=O)c3ccccc3)ccc2O[C@@H]1CN(C)Cc1ccc(Oc2ccccc2)cc1`: the “activity change, negative = cytotoxicity” value was 10.2%.
Same read-out and setting: the same measure for `COc1cccc(-c2ccc([C@H]3[C@@H](CO)N(C(=O)Cc4ccccc4)[C@H]3C#N)cc2)c1`: -17.7%.
On the same count and under the same terms, the same measure for `C[C@@H]1CN([C@@H](C)CO)C(=O)c2cc(NC(=O)c3ccccc3)ccc2O[C@@H](C)CCCCO[C@@H]1CN(C)Cc1ccc(C(F)(F)F)cc1`: 7.86%; for `CCC(=O)NC(c1ccc(C)cc1)c1ccc2cccnc2c1O` (configuration not stated): 47.4%.
Regarding `Cc1ccc(S(=O)(=O)CC(CN2CCCCC2)N2CCCCC2)cc1` (configuration not stated), the call was inactive.
As to `Oc1cccc2cc(Nc3ccccc3)cnc12`, the “activity change, negative = cytotoxicity” value was 20.1%.
As to `Cc1nc2sc(C(c3ccco3)N3CCN(C(c4ccccc4)c4ccccc4)CC3)c(O)n2n1` (configuration not stated), the “activity change, negative = cytotoxicity” value was 17%.
On to `CC(=O)NC(c1ccc(Cl)cc1)c1ccc2cccnc2c1O` (configuration not stated), for which the call was inactive.
For `C[C@@H]1CCCCO[C@@H](CN(C)S(=O)(=O)c2ccc(Cl)cc2)[C@H](C)CN([C@H](C)CO)C(=O)c2cc(NS(=O)(=O)c3ccc(F)cc3)ccc2O1`, the “activity change, negative = cytotoxicity” value was -7.86%.
Consider `Cc1ccccc1CNC(=O)C1CCCN(c2nnc(C)c3c(C)n(-c4ccccc4)nc23)C1` (configuration not stated), for which the “activity change, negative = cytotoxicity” value is -7.56%.
For `CCN(CC(=O)Nc1c(F)cccc1F)C(=O)c1cc(S(=O)(=O)N(C)C)ccc1N1CCCC1`, the “activity change, negative = cytotoxicity” value was -6.76%.
On to `CCCn1c(C)cc(C(=O)CN2C(=O)c3ccccc3S2(=O)=O)c1C`, for which the “activity change, negative = cytotoxicity” value was -26.1%.
`N#C[C@@H]1[C@H](c2ccc(C#CC3CCCCC3)cc2)[C@H](CO)N1S(=O)(=O)c1ccccc1`: the “activity change, negative = cytotoxicity” value was -14.5%.
As to `COc1ccc(C(=O)c2ccc(Cl)c([N+](=O)[O-])c2)cc1`, the “activity change, negative = cytotoxicity” value is -2.85%.
On to `Cc1ccc(S(=O)(=O)Nc2ccc3c(c2)CC(=O)N([C@H](C)CO)C[C@H](C)[C@H](CN(C)S(=O)(=O)c2ccc(F)cc2)O3)cc1`, for which the “activity change, negative = cytotoxicity” value was -21.1%.
Take `C[C@H]1CCCCO[C@@H](CN(C)Cc2ccc(C(F)(F)F)cc2)[C@@H](C)CN([C@@H](C)CO)C(=O)c2cc(NC(=O)c3ccccc3)ccc2O1`: the “activity change, negative = cytotoxicity” value is 6.22%.
Turning to `C[C@H]1CN([C@@H](C)CO)C(=O)Cc2cc(NC(=O)NC3CCCCC3)ccc2O[C@H]1CN(C)S(=O)(=O)c1ccc(Cl)cc1`, the “activity change, negative = cytotoxicity” value is 17.4%.
In the case of `O=C1c2cccc3cc([N+](=O)[O-])cc(c23)C(=O)N1CCN1CCCC1`, the “activity change, negative = cytotoxicity” value is -8.3%.
As to `CC(C)CCCCCCCCCCCCC(=O)NCC(=O)NC1C(C)OC(Nc2ncnc3nc[nH]c23)C(O)C1O` (configuration not stated), the “activity change, negative = cytotoxicity” value was 44%.
For `COc1cc2nc(C3CCC3)nc(N3CCN(c4ccccc4OC)CC3)c2cc1OC`, the “activity change, negative = cytotoxicity” value is -12.5%.
On the same count and under the same terms, with `C[C@@H]1CCCCO[C@H](CN(C)C(=O)C2CCCCC2)[C@@H](C)CN([C@@H](C)CO)C(=O)c2cc(NC(=O)Nc3ccc(F)cc3)ccc2O1` the figure was 5.45%; with `Cc1ccsc1/C=N/Nc1cccc(C(=O)O)c1`, 4.6%.
Still for that read-out and setting: with `C[C@@H]1CN([C@@H](C)CO)C(=O)Cc2cc(NS(=O)(=O)c3ccc(Cl)cc3)ccc2O[C@H]1CN(C)Cc1ccc(Oc2ccccc2)cc1` the figure was -13.2%.
As to `CCCC1=Nc2cc(C(=O)NCCCOCC)ccc2Sc2ccccc21`, the molecule was called inactive.
Turning to `O=C1CN(C(=O)Cn2ncc(Cl)c(Cl)c2=O)c2ccccc2N1`, the “activity change, negative = cytotoxicity” value is -5.39%.
On the same count and under the same terms, the same measure for `C[C@@H]1CCCCO[C@@H](CN(C)C(=O)Nc2cccc3ccccc23)[C@H](C)CN([C@H](C)CO)C(=O)c2cc(NS(=O)(=O)c3ccc(F)cc3)ccc2O1`: -11.8%; for `Cc1ccc(S(=O)(=O)N(C)C[C@H]2Oc3cc(C#Cc4ccncc4)ccc3S(=O)(=O)N([C@@H](C)CO)C[C@@H]2C)cc1`: 9.39%; for `C[C@H](CO)N1C[C@H](C)[C@H](CN(C)S(=O)(=O)c2ccc(Cl)cc2)OCCCC[C@H](C)Oc2ccc(NS(=O)(=O)c3ccc(F)cc3)cc2C1=O`: -9.1%.
